# From PubChem
# Only some compounds are listed: those with a hit (about 11% of all), similar ones and a draw of the others.
# L3MBTL1 inh: L3MBTL1 (human) inhibition; Q9Y468; AlphaScreen L3MBTL1–H3K9me1 peptide binding; Potency, µM (series often up to 57.1 µM), for the others: top-dose activity, negative = inhibition, hits mostly inhibitors; 230,000 compounds, 0.66% hits; note: % is set by controls: 0 for no effect and ±100 for the full control effect; nearly all actives have a fitted effect of over 60% in size
#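 Read-out is AlphaScreen signal from streptavidin donor and nickel chelate acceptor beads (10 ug/mL final each) bridging L3MBTL1 (50 nM) and biotinylated K9-monomethylated H3(1-15) peptide (75 nM), after 30 min compound exposure at room temperature.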
# G9a inh: blocks human histone lysine methyltransferase G9a. Q96KQ7. G9a H3K9 monomethylation, AlphaScreen, 2 h. Potency, µM (titrated, usually from 102 µM), for inactives: at the top dose activity, negative = inhibition, most hits filed as inhibitors. 350,000 compounds, 8.8% hits. AID 504332; note: % is set by controls: 0 for no effect and ±100 for the full control effect; nearly all actives have a fitted effect of over 75% in size
#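 G9a (20 nM) was preincubated 15 min with compound, then reacted 2 h at room temperature with 500 nM biotin-H3K9 peptide and 20 µM SAM. Monomethyl-H3K9 detected by AlphaScreen using anti-H3K9me1 antibody.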
# JMJD2A Tudor inh: inhibitors of human JMJD2A Tudor domain; O75164; AlphaScreen JMJD2A-Tudor / H3K4me3 peptide binding; Potency, µM (top dose mostly 114 µM), for the others: at the top dose activity change, negative = inhibition, hits mostly inhibitors; 390,000 compounds, 4.4% hits; AID 504339; note: % is set by controls: 0 for no effect and ±100 for the full control effect; nearly all actives have a fitted effect of over 50% in size
# Target sequence (O75164 whole entry, looked up, the tested form may be a part): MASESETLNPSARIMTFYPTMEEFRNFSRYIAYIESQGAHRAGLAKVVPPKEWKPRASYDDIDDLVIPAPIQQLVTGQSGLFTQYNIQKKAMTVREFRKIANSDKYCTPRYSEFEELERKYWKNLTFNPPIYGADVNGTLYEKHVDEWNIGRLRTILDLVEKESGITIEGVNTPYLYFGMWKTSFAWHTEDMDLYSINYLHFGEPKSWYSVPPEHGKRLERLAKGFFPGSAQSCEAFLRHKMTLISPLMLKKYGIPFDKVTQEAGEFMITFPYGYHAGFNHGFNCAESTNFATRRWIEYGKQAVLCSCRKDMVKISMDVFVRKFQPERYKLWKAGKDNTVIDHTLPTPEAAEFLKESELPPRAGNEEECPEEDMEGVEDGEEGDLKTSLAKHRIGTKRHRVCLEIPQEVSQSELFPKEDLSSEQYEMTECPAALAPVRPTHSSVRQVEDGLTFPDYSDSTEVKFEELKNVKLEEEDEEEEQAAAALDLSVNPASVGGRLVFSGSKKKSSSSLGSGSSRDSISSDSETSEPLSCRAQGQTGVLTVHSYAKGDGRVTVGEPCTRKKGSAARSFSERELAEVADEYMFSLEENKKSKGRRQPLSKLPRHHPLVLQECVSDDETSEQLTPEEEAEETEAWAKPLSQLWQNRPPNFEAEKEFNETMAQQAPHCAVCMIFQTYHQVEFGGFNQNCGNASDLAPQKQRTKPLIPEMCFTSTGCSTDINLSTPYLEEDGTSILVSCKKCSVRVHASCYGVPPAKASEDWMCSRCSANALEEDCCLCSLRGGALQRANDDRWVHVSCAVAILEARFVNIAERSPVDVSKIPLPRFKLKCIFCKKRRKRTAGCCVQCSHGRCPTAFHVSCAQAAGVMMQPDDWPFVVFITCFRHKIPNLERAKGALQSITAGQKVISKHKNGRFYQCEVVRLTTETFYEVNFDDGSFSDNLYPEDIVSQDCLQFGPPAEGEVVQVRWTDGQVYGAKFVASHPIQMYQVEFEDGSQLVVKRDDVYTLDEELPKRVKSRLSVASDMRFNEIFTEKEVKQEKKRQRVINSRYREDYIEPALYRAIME
# BAZ2B inh: blocks human BAZ2B | Q9UIF8 | AlphaScreen BAZ2B-H3K14Ac peptide displacement | Potency, µM (doses to about 114 µM), for inactives: top-dose activity change, negative = inhibition, hits mostly inhibitors | 360,000 compounds, 4.4% hits | AID 504333; note: % is set by controls: 0 for no effect and ±100 for the full control effect; nearly all actives have a fitted effect of over 60% in size
#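 Protein-peptide AlphaScreen: BAZ2B 50 nM, b-H3K14Ac 50 nM, 1x PBS pH 7.4 + 0.01% Tween-20. Preincubation 30 min RT; cpd 30 min RT (top 110 uM); beads 20 min RT, light-protected.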
# HP1b chromo inh: HP1-beta chromodomain-methylated histone interaction inhibition; AlphaScreen HP1-beta / biotin-H3K9me3 peptide binding; 390,000 compounds, 0.56% hits; Potency, µM (top dose mostly 114 µM), for the others: at the top dose activity change, negative = inhibition, actives largely listed as inhibitors; P83916; note: nearly all actives have a fitted effect of over 70% in size
#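 Compound inhibition of the preformed complex between 50 nM HP1-beta and 50 nM biotinylated H3K9me3 peptide was read by AlphaScreen. Buffer was PBS pH 7.4 with 0.01% Tween-20. Incubations ran 30 min at room temperature, with 10 ug/mL donor/acceptor beads.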
# * hit, by the source's call; u = inconclusive; x = no result given; ! = a repeat was not active; [ ] = remark or other dose. Calls come from the whole dose curve; as a rule, active = well fitted inhibition curve with a large enough effect; inconclusive = small, poorly fitted or top-dose-only effect; inactive = no such curve, though single readings can be large or run the other way. Potency is the fitted concentration of half-maximal effect.
SMILES,L3MBTL1 inh,G9a inh,JMJD2A Tudor inh,BAZ2B inh,HP1b chromo inh
C/C=C/c1ccc(OCCNCc2ccccc2)c(OC)c1,1%,u,-18%,56µM*,u
O=C(Nc1nnc(SCc2ccccc2)s1)c1cccc([N+](=O)[O-])c1,-7%,79µM*,-24%,-7%,-3%
CCCCC(CC)CNC(=O)CN1C(=O)CSc2ccc(S(=O)(=O)N3CCOCC3)cc21 (stereo not given),x,6%[59 µM],-15%,3%,7%
CCCn1nc(C(=O)NNC(=O)c2cccc(C)c2)c2ccccc2c1=O,2%,x,-2%,x,40%
Nc1nc(C2CC(=O)OC23CCCCC3)cs1 (stereo not given),16%,2%[59 µM],2%,-2%,14%
CN1CCN(c2ccccc2NC(=O)c2ccc(N3CCCC3)c([N+](=O)[O-])c2)CC1,-12%,50µM*,56µM*,u,u
Cc1nnc(SCC(=O)NCc2ccccc2F)c2nn(-c3ccc(Cl)cc3)c(C)c12,x,-31%[59 µM],-29%,0%,12%
CC1Cc2ccccc2N1Cc1nc2cc(C(F)(F)F)ccc2c(=O)[nH]1 (stereo not given),-9%,u,u,u,3%
O=C(/C=N/O)NCCCN1CCCCCC1,x,45µM*,u,50µM*,17%
Cc1ccc(CN(C)C(=O)c2cc(COc3cccc(C(F)(F)F)c3)on2)o1,x,32µM*,-22%,-5%,3%
COCCCNC(=O)c1cccs1,x,7%,1%,12%,74%
COCCCNCCCCOc1ccccc1-c1ccccc1,-2%,14µM*,79µM*,71µM*,u
COc1ccc(N=C2C(=Nc3ccc(OC)cc3)N(c3ccc(N(C)C)cc3)C(=S)N2c2ccc(OC)cc2)cc1,x,8.9µM*,2.2µM*,1.6µM*,u
CN1CCc2c(sc(/N=C/c3c[nH]c4ccccc34)c2C(N)=O)C1,-12%,45µM*,u,-28%,-27%
CNc1nc(-c2ccc3c(c2)CCN3C(=O)c2ccccc2F)c(C)s1,-1%,35µM*,-30%,-15%,-5%
O=C(Oc1c(Cl)cc(Cl)c2cccnc12)c1cccs1,16%,13%[59 µM],38%,24%,125%
CCCN1C(=O)C(NC(C)=O)c2ccccc21 (stereo not given),x,40µM*,-12%,-24%,14%
COc1cc(/C=C2\SC(=S)N(C(C(=O)O)c3ccccc3)C2=O)ccc1O (stereo not given),0%,8.9µM*,-32%,u,u
CC(NS(=O)(=O)c1ccc(Br)cc1)C(=O)NCCc1ccccc1 (stereo not given),-1%,40µM*,-15%,-6%,18%
CCOC(=O)c1sc2ccccc2c1S(=O)(=O)Nc1ccc(CC)cc1,x,u,-11%,35%,65%
COc1ccccc1NS(=O)(=O)c1cc(N2Cc3ccccc3C2=N)ccc1N1CCOCC1,-15%,14µM*,u,x,u
COC(=O)c1nn(-c2ccc(OC)cc2)c(=O)cc1Sc1ccc(C)cc1,-28%,3%,-15%,-9%,34%
O=C(c1ccccc1)N1CCn2c1nc1ccccc12,7%,-7%[0.501 µM],56µM*,5%,5%
COc1ccc(C2CC(O)(c3ccccc3)Oc3c(C)ccc(C(C)C)c32)cc1 (stereo not given),x,x,-10%,x,29%
NC(=O)C(CC(=O)O)NC(=O)[C@@H]1CCOc2c(I)cc([N+](=O)[O-])cc2C(=O)N[C@@H](CO)C(=O)N[C@@H](Cc2ccc(O)cc2)C(=O)N1 (stereo not given in full),u,22µM*,50µM*,u,-12%
SMILES,L3MBTL1 inh,G9a inh,JMJD2A Tudor inh,BAZ2B inh,HP1b chromo inh
O=C(Nc1ccccn1)c1sc2cc([N+](=O)[O-])ccc2c1Cl,-3%,1.6µM*,56µM*,u,-33%
CC1Cc2cc(S(=O)(=O)CCC(=O)Nc3ccc(F)cc3Cl)ccc2N1C(=O)C1CC1 (stereo not given),x,-1%[59 µM],-1%,-12%,40%
COc1ccc(NC(=O)CN2C(=O)NC3(CC(C)CC(C)(C)C3)C2=O)cc1S(=O)(=O)N1CCCCC1 (stereo not given),-2%,16µM*,-32%,-1%,11%
Cc1ccccc1-c1noc(-c2cccnc2N2CCN(c3ccccc3)CC2)n1,x,-43%[59 µM],-3%,u,53%
CCC(=O)N1CCc2cc(Br)cc(S(=O)(=O)N3CCC(C(=O)Nc4ccccc4F)CC3)c21,x,2%[59 µM],-2%,-3%,33%
CC(NCC(=O)NC(=O)NCCC1=CCCCC1)c1ccc(S(N)(=O)=O)cc1 (stereo not given),x,x,22µM*,x,u
Cc1ccc(-n2c(-c3ccco3)nc3c(cnn3-c3ccc(C)cc3)c2=O)cc1,x,-32%[59 µM],-20%,2%,14%
COc1cc(C)c(C)cc1S(=O)(=O)Nc1cccc(-c2ccc(N3CCOCC3)nn2)c1,x,u,-9%,-14%,14%[57 µM]
Cc1ccc(-c2ccc(/C=C/C(=O)c3ccccc3)o2)cc1,-12%,-19%[59 µM],-20%,u,-6%
O=C(O)c1ccc2c3c(ncnc13)-c1ccccc1C2=O,1%,1.4µM*,u,-5%,24%
CCC(=O)N1CCc2cc(Br)cc(S(=O)(=O)NCCc3ccccc3Cl)c21,x,0%[59 µM],-2%,1%,33%
CCOC(=O)N1CCN(CCC(=O)Nc2ccc(OC)cc2)CC1,x,12%[59 µM],-10%,-6%,34%
Cc1cc(C)n(CC(O)Cn2c(C)c(C)c3ccccc32)n1 (stereo not given),x,13µM*,3.5µM*,35µM*,u
O=C(Nc1ccc(Br)cc1F)c1ccc2c(c1)OCCO2,x,50µM*,-11%,-2%,5%
COc1ccc(C(c2nnnn2C2CCCCC2)N2CCN(C)CC2)c(OC)c1 (stereo not given),3%,-37%,-3%,-10%,29%
COc1ccc(-n2nnnc2C2CCN(S(=O)(=O)c3ccc(C)cc3)CC2)cc1,x,2%[59 µM],-8%,-1%,61%
Oc1ccc(O)c(Cc2nc3ccccc3s2)c1,u,10µM*,13µM*,u,20µM*
Cc1cc(Cl)c2oc(C(=O)N(C)C3CCOC3)c(C)c2c1 (stereo not given),x,-7%,14µM*,-17%,6%
O=c1c(-c2ccc(Cl)cc2)[n+]([O-])c2ccccc2n1O,-4%,11µM*,25µM*,u,-8%
CC(C)(C)OC(=O)Cc1nnc(CNC(=O)c2ccccc2)s1,x,x,-4%,x,x
O=C1c2ccccc2C(=O)c2c1ccc1c(=O)n(C3CCCCC3)[nH]c21,-11%,7.9µM*,25µM*,50µM*,-11%
CCCCCCCC/C=C\CCCCCCCC(=O)O,x,28%[59 µM],89µM*,-23%,86%
CCN(CCCNC(=O)c1cn(CC)c2ccc(S(=O)(=O)N(C)C)cc2c1=O)c1cccc(C)c1,-5%,35µM*,u,u,-19%
COc1cc(/C=N/NC(=O)c2ccncc2)ccc1OCC(=O)Nc1ccccc1,x,9%,-4%,0%,23%
O=C(CN1CCCN(Cc2cccc(F)c2)S1(=O)=O)Nc1ccc2c(c1)OCCO2,x,4%[12.7 µM],-3%,-17%,26%
Cc1[nH]n2c(=O)c3c(nc2c1-c1ccc(F)cc1)CCCC3,4%,5%,-11%,-4%,19%
